Source: PubChem (National Center for Advancing Translational Sciences (NCATS))
Abeta yeast res: qHTS for compounds that reverse cellular toxicity of Amyloid beta (A-beta) peptide in yeast: Primary Screen. 410,000 tested, 0.063% active. Potency, µM (titrated, usually from 46.1 µM), usual class: activators. yeast expressing A-beta42, growth rescue, OD600, 48 h; response scale: 0% DMSO, 100% iron-clioquinol control; note: nearly all actives have a fitted effect of over 55% in size
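Growth rescue measured by 600 nm absorbance after 48 h yeast culture at 30 C with compound. Values normalized between DMSO and an equimolar ferric chloride plus clioquinol control.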
TDP-43 yeast inh: qHTS of TDP-43 Inhibitors. Potency, µM (titrated, usually from 46.1 µM), without a hit: at the highest dose growth rescue (activation), hits mostly activators. 410,000 tested, 1.8% active. TDP-43 expressing yeast growth rescue, BacTiter-Glo, 24 h; note: % of control where 0% means no effect; nearly all actives have a fitted effect of over 50% in size
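Readout is BacTiter-Glo luminescence of cell growth, so inhibitors register as activators. TDP-43-expressing yeast at OD600=0.02 in galactose medium, after raffinose pregrowth to mid-log, were incubated with compound for 24 hr at 30 deg C.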
aSyn yeast inh: qHTS of alpha-syn Inhibitors | Yeast expressing alpha-synuclein, growth rescue, BacTiter-Glo, 24 h | Potency, µM (doses to about 46.1 µM), inactives show at the highest dose growth rescue (activation), usual class: activators | 370,000 tested, 0.14% active; note: % of control where 0% means no effect; nearly all actives have a fitted effect of over 65% in size
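Readout is rescue of growth in alpha-synuclein-expressing yeast, so inhibitors of toxicity appear as activators. Growth after 24 hr at 30 deg C in galactose medium is quantified by luminescence.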
FUS yeast rescue: qHTS for Suppressors of FUS Proteinopathy: Primary screen using FUS-linked yeast assay; S. cerevisiae FUS-expressing, growth rescue, OD600, 24 h; Potency, µM (doses to about 76.6 µM), most hits filed as activators; 390,000 tested, 0.24% active; AID 1347120, 2019;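 note: plate controls were DMSO vehicle for no effect and reference control for full effect; nearly all actives have a fitted effect of over 55% in size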
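Toxicity suppression screen in FUS-yeast. Cells induced with 2% galactose, starting OD 0.005, treated 24hr at 30C with compounds at multiple final concentrations; growth by OD600.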
* marks the source's active call; other numbers are inactive results; i = inactive; ? = inconclusive; · = not tested or not shown; [ ] = another dose, or the depositor's remark. Only some compounds are listed: those with a hit (about 2.1% of all), similar ones and a draw of the others. Calls come from the whole dose curve; as a rule, active = well fitted curve in the direction sought with a large enough effect; inconclusive = small, poorly fitted or top-dose-only effect, or another doubt; inactive = no such curve, though single readings can be large; an effect the other way counts as inactive or inconclusive. Potency is the fitted concentration of half-maximal effect.

SMILES	Abeta yeast res	TDP-43 yeast inh	aSyn yeast inh	FUS yeast rescue
CCOc1ccc(C(=O)N2CCC(c3nc(-c4ccc(S(=O)(=O)N5CCCC5)cc4)no3)CC2)cc1	i	16%	·	i
CCOc1ccc(-c2[nH]ncc2Oc2ccccc2OCC)c(O)c1	i	18µM*	?	i
Fc1cccc(Cl)c1C1SCc2nc3ccccc3n21 (stereo unspecified)	i	13µM*	6%	i
O=C(O)C1CCCC1	·	·	-13%	·
COC1=C(Nc2ccc(OC)cc2)C(=O)c2ccccc2C1=O	i	18µM*	-16%	i
CCN1C(C(=O)c2ccccc2)=C(OC(=O)C(C)C)c2ccccc2S1(=O)=O	i	18µM*	·	i
COc1ccc(OC)c(NC(=O)CSc2ccc(-c3cccs3)nn2)c1	i	10%	·	i
CCc1n[nH]c(=S)n1N=C1CCC(C)CC1 (stereo unspecified)	i	3.5µM*	-10%	i
CC(C)c1nc(SCC(=O)N2CCCC2)c2c(=O)n(C)c(=O)n(C)c2n1	i	-26%	3.5µM*	i
CCOC(=O)c1c(NC(=O)COC(=O)c2cccc([N+](=O)[O-])c2)sc(C(=O)N(C)C)c1C	13µM*	14%	2%	i
O=S(=O)(c1ccc(Br)cc1)N1CCN(c2nc(-c3cccs3)nc3ccccc23)CC1	·	·	2%	·
COc1ccc(C(=O)C2C(=O)C(=O)N(Cc3ccco3)C2c2cccs2)cc1 (stereo unspecified)	·	·	22%	·
COC(=O)[C@]1(CNC(C)=O)CC(=O)N(C)[C@@H]1c1ccccc1	·	·	·	i
COc1ccccc1C1CCN(C(=O)c2cccc([N+](=O)[O-])c2)CC1	i	16µM*	1%	i
CCc1ccc(S(=O)(=O)NCCc2csc(-c3ccccc3)n2)s1	i	14µM*	?	i
O=C(COC(=O)c1ccccc1OCc1cccc(Br)c1)Nc1ccc(Br)cc1	·	·	-8%	·
Cc1ccnc2nc(C(=O)OCCOc3ccccc3)nn12	i	-3%	-14%	i
COc1ccc(CCNC(=O)c2c(C)nn(-c3ccc(F)cc3)c2-n2cccc2)cc1OC	i	20%	?	i
O=C(Oc1ccc(C(=S)N2CCOCC2)cc1Cl)c1ccccc1F	i	12%	-21%	i
CCOC(=O)C1CCN(C2=NC(=O)/C(=C/c3ccc(OC)c(OC)c3)S2)CC1	i	?	0%	i
CCOC(=O)c1sc2nccc(N(C)C)c2c1N=CNOCc1c(F)cccc1Cl	i	18µM*	5%	i
O=C(CC1(O)C(=O)N(Cc2ccccc2Cl)c2ccccc21)c1ccco1 (stereo unspecified)	i	0%	2%	i
Cc1cc(C)c(C(CC(=O)c2cccs2)C(C#N)C#N)c(C)c1 (stereo unspecified)	i	13µM*	1%	i
c1ccc(Cn2c(SCC3CCCCC3)nnc2-c2cccnc2)cc1	·	·	·	i
COc1cc2ccccc2cc1C(=O)N1CCN(c2nc3c(F)cc(F)cc3s2)CC1	i	16µM*	·	?
SMILES	Abeta yeast res	TDP-43 yeast inh	aSyn yeast inh	FUS yeast rescue
O=C(c1ccco1)N(Cc1cccnc1)c1nc2c(F)cccc2s1	i	17%	·	i
Clc1ccc(-n2ncc3c(NCC4CCCO4)ncnc32)cc1 (stereo unspecified)	i	11µM*	-9%	i
O=C(NC(=S)Nc1cccc2cccnc12)c1ccccc1	i	15%	0%	i
COc1ccc(/C=C2\CCC(C3CCCC3)C2=O)c(OC)c1OC (stereo unspecified)	i	-12%	?	i
CC(=O)c1ccc([N+](C)(C)C)cc1	·	·	-3%	·
Cn1c(=O)n(CCc2ccccc2)c(=O)c2c1nc1n2CCCN1CCc1ccccc1	i	13µM*	1%	i
CC(C)CCNC(=O)[C@H]1COC(O)([C@H](Cc2ccccc2)NC(=O)[C@@H](NC(=O)OCc2ccccc2)C(C)C)CN1C (stereo partly specified)	·	·	·	i
Nc1[nH]c2cc(Cl)ccc2c1C(=O)N1CCOCC1	·	·	·	i
Cc1cc(C)c2oc(-c3cccc(N)c3)nc2c1	i	11µM*	7%	i
COc1ccc(-c2cc(=Nc3ccc(C(=O)O)cc3)c3cc(C)ccc3o2)cc1	i	18µM*	11%	i
CCc1ccccc1Oc1nc(NC(C)C)nc2ccsc12	i	20µM*	-16%	i
CCCCCN1CCCCC(NC(=O)c2cccc(F)c2)C1=O (stereo unspecified)	·	·	·	i
CC(C)=CCC/C(C)=C/COc1c2ccoc2cc2oc(=O)ccc12	·	·	15%	·
COC(=O)c1ccc(NC(=O)c2ccccc2OCC(=O)Nc2ccc(Br)cc2)cc1	·	·	-2%	·
CN(C)c1ccc(/C=C/c2ccnc3ccccc23)cc1	·	·	-17%	·
S=C1SCCCN1Cc1ccc(Cl)cc1	i	11µM*	2%	i
COc1ccc2oc(C(=O)N3CCN(S(=O)(=O)c4ccc(F)cc4)CC3)c(C)c2c1	i	?	2%	i
FC(F)(F)c1ccccc1C1=CC(c2ccccc2)n2ncnc2N1 (stereo unspecified)	i	18µM*	-1%	i
CCC(C)(C)n1nnnc1C(c1ccncc1)N1CCC(Cc2ccccc2)CC1 (stereo unspecified)	i	-3%	13%	i
CCN(CC)S(=O)(=O)c1ccc(N2CCOCC2)c(NC(=O)c2ccc(F)cc2)c1	i	?	2%	i
Cc1ccc(-n2nnnc2SCC(=O)NCCc2ccccc2)cc1C	i	22µM*	·	i
COc1ccc([C@H]2OC(=O)C[C@H]2C(=O)N2CCN(C(=O)C3CCCO3)CC2)cc1OC (stereo partly specified)	·	·	·	i
COc1ccc(Sc2nc(-c3ccccn3)ncc2OC)cc1	?	2%	13%	i
C(=C1c2ccccc2Oc2ccccc21)c1ccccc1	·	·	-7%	·
CN1CCN(c2nc(-c3cccnc3)nc3ccccc23)CC1	i	-7%	2%	i
SMILES	Abeta yeast res	TDP-43 yeast inh	aSyn yeast inh	FUS yeast rescue
CCc1ccc2oc(=O)cc(CN3CCN(c4ccc(F)cc4)CC3)c2c1	i	19%	5%	i
Clc1cccc(Cl)c1/C=C/c1ccn[nH]1	i	22µM*	-4%	i
COc1ccc(-c2nc3scc(CCNS(=O)(=O)c4ccccc4F)n3n2)cc1	i	22µM*	·	i
O=C(Oc1ccc(C(=S)N2CCOCC2)cc1)c1cccc(Cl)c1	i	13µM*	24%	i
Cn1c(C(=O)O)cc2cc(Oc3ccccc3)ccc21	i	22µM*	-19%	i
COc1ccc(Cl)cc1NS(=O)(=O)c1ccc2[nH]c3c(c2c1)CCCC3	i	13µM*	·	i
Cc1cccc(N2CCN(C(=O)c3ccccn3)CC2C)c1 (stereo unspecified)	i	·	15%	i
O=C(NNC(=O)c1ccco1)c1ccccc1	i	-11%	-14%	i
COc1ccc2nccc(/C=C/c3ccc(N(C)C)cc3)c2c1	·	·	-26%	·
O=C(N[C@H]1CC[C@@H]2SC[C@@H](C(=O)O)N2C1=O)OCC1c2ccccc2-c2ccccc21	·	·	·	i
CC(=O)COc1ccc2c(-c3ccccc3)cc(=O)oc2c1C	i	?	-15%	i
